High-throughput results from PubChem.
Anthrax LF inh2 = anthrax lethal factor protease inhibition; actives 0.12% (n = 360,000); AID 588501; inhibition, % at 10 µM; multiplex microsphere protease cleavage assay, LF; further: plate controls were buffer without enzyme for full effect and enzyme alone for no effect
Target sequence (P15917 whole entry, looked up): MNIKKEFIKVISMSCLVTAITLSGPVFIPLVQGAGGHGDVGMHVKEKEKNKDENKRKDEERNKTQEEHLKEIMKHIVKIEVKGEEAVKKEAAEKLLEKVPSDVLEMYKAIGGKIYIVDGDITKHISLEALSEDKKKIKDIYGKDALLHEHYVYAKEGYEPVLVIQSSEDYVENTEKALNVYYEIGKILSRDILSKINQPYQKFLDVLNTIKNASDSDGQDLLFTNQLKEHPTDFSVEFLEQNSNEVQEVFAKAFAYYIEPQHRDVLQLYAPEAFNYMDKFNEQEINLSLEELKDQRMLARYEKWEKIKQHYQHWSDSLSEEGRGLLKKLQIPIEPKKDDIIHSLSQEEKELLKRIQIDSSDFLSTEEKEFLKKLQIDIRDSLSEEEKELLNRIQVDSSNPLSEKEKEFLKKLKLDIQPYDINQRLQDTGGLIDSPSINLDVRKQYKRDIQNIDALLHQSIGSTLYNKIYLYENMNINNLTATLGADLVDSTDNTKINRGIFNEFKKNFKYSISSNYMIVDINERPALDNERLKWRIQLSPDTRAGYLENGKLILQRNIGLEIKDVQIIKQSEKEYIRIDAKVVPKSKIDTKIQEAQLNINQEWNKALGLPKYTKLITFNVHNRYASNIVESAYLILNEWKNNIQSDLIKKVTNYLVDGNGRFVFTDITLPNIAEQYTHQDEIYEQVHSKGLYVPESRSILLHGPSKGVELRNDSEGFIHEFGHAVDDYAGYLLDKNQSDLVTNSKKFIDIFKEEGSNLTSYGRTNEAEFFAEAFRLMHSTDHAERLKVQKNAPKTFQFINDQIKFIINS
BoNT-F LC inh = BoNT F light chain protease inhibition | Multiplex microsphere protease cleavage assay, flow cytometry | inhibition, % at 10 µM | actives 0.22% (n = 360,000); in the data active means inhibition above about 35%, passing the limit was not always enough; inconclusive means no clear call, values can overlap the other calls; further: plate controls were buffer without enzyme for full effect and enzyme alone for no effect
MazEF act = MazEF (E. coli) toxin RNase activation; P0AE70; FAM/BHQ RNA-DNA oligo cleavage fluorescence, 5 h; activation, % at 20 µM; actives 0.32% (n = 350,000); AID 504720; in the data active means activation above about 50%
BoNT-A LC inh2 = BoNT A light chain protease inhibition | inhibition, % at 10 µM | AID 588499 | actives 0.17% (n = 360,000) | multiplex microsphere protease substrate cleavage, flow cytometry; further: plate controls were buffer without enzyme for full effect and enzyme alone for no effect
Bead autofluor = flagged as autofluorescent in microsphere protease counterscreen. AID 624483. fluorescence intensity (no concentration beside the values). compound autofluorescence counterscreen, microsphere flow cytometry; hits give high values. actives 3.1% (n = 360,000); in the data active means fluorescence intensity above about 16000; inconclusive means no clear call, values can overlap the other calls
* marks the source's active call; other numbers are inactive results; ? = inconclusive; . = no result given. Hits are enriched below; roughly 3.7% of the tested compounds scored in any of these assays. Unless noted, no stated cut-off is given here; in the data, active means inhibition above about 30%; inconclusive means no clear call, values can overlap the other calls; inactive means below that.

SMILES	Anthrax LF inh2	BoNT-F LC inh	MazEF act	BoNT-A LC inh2	Bead autofluor
CCNC(=S)N/N=C/c1ccc(OCC(=O)Nc2ccc(C)cc2)cc1	-4	-5	-8	-1	20930*
CC1CCCC(C)N1CCNC(=O)Nc1ccc(Cl)cc1 (stereo not drawn)	-7	3	5	3	22625*
CO/N=C/c1ccc(Sc2ccc(C)cc2)c([N+](=O)[O-])c1	.	.	3	.	.
COc1ccc(N2C(=O)CSC23CCCCC3)cc1	-8	0	-3	-1	21829*
CN(C(=O)c1cccc(NC(=O)Cc2ccc(NC(=O)C3CCCN(S(=O)(=O)c4cccc([N+](=O)[O-])c4)C3)cc2)c1)C1CCC1 (stereo not drawn)	-2	-3	-8	0	3613
CCOc1ccc(S(=O)(=O)N2CCC(C(=O)Nc3ccccc3N3CCCC3)CC2)cc1	0	-14	2	-1	4356
COc1ccc(CC(=O)Nc2cccc(-c3nnc(-c4ccc(C)cc4)o3)c2)cc1OC	-8	-14	7	-1	6379
CCSc1nc2ccccc2n1C(=O)c1ccc(S(=O)(=O)N2CCCCCC2)cc1	-1	0	0	1	1997
O=C(c1ccccc1)N1CCCC(C(=O)N2CCc3ccccc3C2)C1 (stereo not drawn)	3	-16	-1	0	5418
CCOC(=O)N1CCN(C(=O)c2ccc(CS(=O)c3cccc(C)c3)o2)CC1 (stereo not drawn)	2	2	4	-1	4462
Cc1cccc(N(CC(=O)NC2CCCC2)C(=O)CS(=O)CC(=O)Nc2ccc3c(c2)OCO3)c1 (stereo not drawn)	-2	-11	-3	?	22772*
Cc1oc(-c2ccccc2F)nc1CN1CCC(C(=O)NCc2ccco2)CC1	2	1	-8	?	19776*
Cc1csc(NC(=O)C2CCCO2)n1 (stereo not drawn)	-1	4	-2	3	21132*
COC(=O)c1ccccc1NC(=O)Nc1cc(C)cc(C)n1	-1	6	-8	4	21356*
Cc1ccc(CCNC(=O)CCSCc2ccc(Cl)cc2)cc1	-3	-7	-5	0	2213
Cc1cc(C(=O)N(C)Cc2ccc(Br)cc2)no1	-4	-8	2	-2	3426
C=CCn1c(SCc2nc3ccccc3[nH]2)nnc1-c1cccc(OC)c1	6	2	-5	1	22532*
Cc1cc(C)cc(NC(=O)CSc2nnc(Cc3cccn3C)n2-c2ccc(F)cc2)c1	-6	-5	7	0	5446
CCOC(=O)CSc1cc(C)nc(NC(C)=O)n1	3	3	3	?	19697*
CCOC(=O)c1ccc(N2N=C(C)/C(=C/C=C/c3ccco3)C2=O)cc1	-5	-6	0	?	22790*
CC1(C(=O)NS(=O)(=O)c2cccs2)CCN1C(=O)C1CCCCC1 (stereo not drawn)	-5	-2	.	0	2836
CC1CCN(C(=O)CCCOc2cc(=O)n(C)c3ccccc23)CC1	2	-1	-8	?	20059*
CC(=NCC1CCCO1)c1c(O)n(C)c(=O)n(C)c1=O (stereo not drawn)	-1	-4	6	-4	20914*
O=C(CCc1ccccc1)Nc1ccc(F)cc1F	-7	7	1	0	4987
CCOCCn1c(=NC(=O)c2ccc(S(=O)(=O)N3CCOCC3)cc2)sc2cc(S(N)(=O)=O)ccc21	-7	-3	20	-1	5828
SMILES	Anthrax LF inh2	BoNT-F LC inh	MazEF act	BoNT-A LC inh2	Bead autofluor
NS(=O)(=O)c1ccc(CCNC(=O)CSc2ccc(Cl)cc2Cl)cc1	-4	-6	63*	0	4765
COC(=O)Cc1c(O)ccn(Cc2ccccc2OC)c1=O	3	?	1	0	4157
COc1cccc(C(=O)Nc2c(C(N)=O)oc3ccccc23)c1	4	-4	11	0	5839
O=C(c1cccs1)N1CCN(CCc2ccccc2)CC1	1	-3	1	-1	21277*
Cc1ccc(C(=O)NN2CCOCC2)cc1	1	0	-2	?	19445*
O=C1CC(N2CCN(c3ccccc3)CC2)C(=O)N1c1cccc(Cl)c1 (stereo not drawn)	-1	17	3	-3	3465
CC(=O)Nc1ccc(NC(=O)COC(=O)c2ccc(S(=O)(=O)NCc3ccco3)cc2)cc1	-12	-2	-1	0	3599
O=C(NCCCN1CCOCC1)c1ccc(CS(=O)(=O)c2cccc(C(F)(F)F)c2)o1	-2	-4	0	-2	22992*
COc1ccc2nc(NC(=O)C(NS(=O)(=O)c3cccs3)C(C)C)sc2c1 (stereo not drawn)	-3	-6	0	-4	21430*
O=C(Cn1c(Cn2c(-c3cnccn3)nc3ccccc32)nc2ccccc21)c1ccc(OC(F)(F)F)cc1	0	6	.	0	5741
CN(C)C(=O)CSc1nnc([C@@H](N)Cc2ccccc2)o1	-3	-3	2	-1	22809*
Cn1c(=O)c2c(nc(SCCCO)n2Cc2ccccc2Cl)n(C)c1=O	-2	2	-11	1	16181*
COc1cccc(C(=O)Nc2ncc3c(n2)CC(C)CC3=O)c1 (stereo not drawn)	-3	-10	8	-5	24790*
CN(CC(=O)Nc1ccc(Cl)cc1)CC(=O)N1CCc2ccccc21	7	3	-1	0	3818
CCOc1ncccc1C(=O)Nc1nnc(C2CC2)s1	3	0	12	0	5353
O=C1[C@H]2[C@@H](c3ccc(F)cc3)N3C(=O)N(c4ccc(Br)cc4)C(=O)[C@@]3(Cc3ccccc3)[C@H]2C(=O)N1C1CCCCC1	-4	0	-4	0	3799
COc1cc(C(=S)N2CCCCC2)ccc1OCC(=O)N1CCCC1	-5	14	5	0	4046
CCNc1oc(-c2ccc(OC)cc2)nc1S(=O)(=O)c1ccc(Br)cc1	-1	-7	-12	?	21449*
O=C1NC[C@H](CCCCN2C[C@H](Cc3ccccc3)N(Cc3ccccc3)C(=O)C2=O)N(CCC2CCCCC2)C1=O	1	1	.	1	5042
COC(=O)CN(C(=S)Nc1ccc(F)cc1)C1CC(=O)N(c2ccc(OC)cc2)C1=O (stereo not drawn)	-1	-3	-5	?	22916*
CCN1CCN(CC(O)COC(C)C)CC1 (stereo not drawn)	-2	-1	-2	0	20191*
COc1cccc(N2[C@@H](CC(C)=O)c3ccc(/C=C/C(C)=O)cc3S2(=O)=O)c1	-4	-8	6	0	4467
CCN(c1ccc(NC(=O)COC(=O)c2cccs2)cc1)C(C)C	-7	-7	3	1	3344
CC1(C(=O)O)CCC(C(=O)Nc2ccc3ccccc3c2)C1(C)C (stereo not drawn)	2	0	-1	1	22940*
CCC(NC(=O)OC(C)(C)C)C(=O)Oc1ccc2c3c(c(=O)oc2c1)CCC3 (stereo not drawn)	-5	-4	-1	-1	17288*
Cc1cc(C)c2c(=O)n(CC(=O)Nc3ccc(Cl)cc3)sc2n1	-7	5	-16	48*	3796
